Where “and” joins values, the source holds several entries; their conditions need not be identical. Equal values may be shown once. Calls of active or inactive are those of the source.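 How the source made its calls, unless noted: active means compounds whose cell count with miR-34 switched on is under 0.7 times the count with it off; inactive means the rest.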 Where a SMILES comes first, the peptide text is derived from it. [ ]: non-standard residue; d: D form.
Columns and labels:
[1] = tested on: Aerobactin synthetase IucA (Klebsiella pneumoniae); experiment: inhibition of K. pneumoniae IucA enzyme – biochemical, Tocris library, absorbance (AID 1345561; call rule not given here;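 further: 100% = enzyme without compound and 0% = no enzyme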); details: purified IucA enzyme assay, absorbance (OD) read-out; stronger effect = lower value;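 tested at 8 µM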
[2] = viability loss with induced miR-34 in A549 – imaging, A549 dox-inducible miR-34, nuclei and caspase counts, primary screen (AID 1347080); details: A549 miR-34 inducible, Hoechst nuclei count, 48 h
[3] = galactose survival enhancers in mitochondrial complex I cybrids – cell-based, galactose medium, ATP luminescence, primary screen (AID 1645843;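 active means z-score of at least 1.8 in each of two replicates, scored against plate mean and spread of sample wells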;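 further: positive z means more ATP and so rescue of galactose-driven cybrid death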); details: complex I mutant cybrid cells, 72 h, stronger effect = higher value
[4] = stronger effect = lower value, cell number ratio, induced over uninduced
[5] = measured here: relative caspase fold change +Dox/-Dox
[6] = measured here: total cells with miR-34 induction, stronger effect = lower value
[7] = measured here: total cells without miR-34 induction

## COc1cccc(C=NC=Nc2cccc(OC)c2)c1
[1]
  remaining activity: 120% (inactive)
[2]; [4]
  fold change: 0.917 (inactive)
[2]; [5]
  fold change: 0.661
[2]; [6]
  cell count: 8640
[2]; [7]
  cell count: 9420
[3]
  z-score: -0.08 (inactive)

## CC1(C)Oc2ccc(C#N)cc2[C@H](N2CCCC2=O)[C@H]1O (racemic)
[1]
  remaining activity: 116% (inactive)
[2]; [4]
  fold change: 0.905 (inactive)
[2]; [5]
  fold change: 1.25
[2]; [6]
  cell count: 8970
[2]; [7]
  cell count: 9900
[3]
  z-score: 0.155 (inactive)

## N#CC(Cc1ccc(O)cc1)c1ccc(O)cc1 (stereo not given)
[1]
  remaining activity: 90.6% (inactive)
[2]; [4]
  fold change: 0.917 (inactive) and 0.865 (inactive)
[2]; [5]
  fold change: 0.401 and 1.73
[2]; [6]
  cell count: 5410 and 8710
[2]; [7]
  cell count: 5900 and 10100
[3]
  z-score: 2.66 (active)

## COCCNC(=O)COc1ccc(OCCNC[C@@H](O)COc2ccccc2)cc1
[1]
  remaining activity: 95.4% (inactive)
[2]; [4]
  fold change: 0.88 (inactive)
[2]; [5]
  fold change: 0.916
[2]; [6]
  cell count: 8400
[2]; [7]
  cell count: 9540
[3]
  z-score: 0.13 (inactive)

## Cc1c(C(=O)N(C)C2CCCCC2)sc2nc3ccc(N)cc3n12
[1]
  remaining activity: 121% (inactive)
[2]; [4]
  fold change: 0.956 (inactive)
[2]; [5]
  fold change: 1.28
[2]; [6]
  cell count: 7660
[2]; [7]
  cell count: 8010
[3]
  z-score: -0.64 (inactive)

## CC1c2ccccc2CN1CC1=NCCN1 (stereo not given)
[1]
  remaining activity: 111% (inactive)
[2]; [4]
  fold change: 0.985 (inactive)
[2]; [5]
  fold change: 0.732
[2]; [6]
  cell count: 8400
[2]; [7]
  cell count: 8530
[3]
  z-score: -0.515 (inactive)

## O=C(Nc1ccc(C(F)(F)F)cn1)N1CCN(c2ncccc2C(F)(F)F)CC1
[1]
  remaining activity: 86.8% (inactive)
[2]; [4]
  fold change: 0.952 (inactive)
[2]; [5]
  fold change: 1.39
[2]; [6]
  cell count: 6230
[2]; [7]
  cell count: 6540
[3]
  z-score: -0.475 (inactive)

## Clc1ccccc1CNCC1CCC(CNCc2ccccc2Cl)CC1 (stereo not given)
[1]
  remaining activity: 103% (inactive)
[2]; [4]
  fold change: 0.98 (inactive)
[2]; [5]
  fold change: 0.883
[2]; [6]
  cell count: 7550
[2]; [7]
  cell count: 7700
[3]
  z-score: -0.795 (inactive)

## CC[C@]1(O)C[C@H]2CN(CCc3c([nH]c4ccccc34)[C@@](C(=O)OC)(c3cc4c(cc3OC)N(C)[C@H]3[C@@](O)(C(=O)OC)[C@H](OC(C)=O)[C@]5(CC)C=CCN6CC[C@]43[C@@H]65)C2)C1
[1]
  remaining activity: 123% (inactive)
[2]; [4]
  fold change: 1.06 (inactive)
[2]; [5]
  fold change: 0.382
[2]; [6]
  cell count: 1570
[2]; [7]
  cell count: 1480
[3]
  z-score: -0.65 (inactive)

## N[C@H](C(=O)O)c1ccc(C(=O)O)c(O)c1
[1]
  remaining activity: 95.5% (inactive)
[2]; [4]
  fold change: 0.931 (inactive)
[2]; [5]
  fold change: 0.823
[2]; [6]
  cell count: 8860
[2]; [7]
  cell count: 9520
[3]
  z-score: -0.145 (inactive)

## c1ccc2cc(C3=NCCN3)ncc2c1
[1]
  remaining activity: 113% (inactive)
[2]; [4]
  fold change: 0.991 (inactive)
[2]; [5]
  fold change: 0.685
[2]; [6]
  cell count: 9570
[2]; [7]
  cell count: 9660
[3]
  z-score: -0.34 (inactive)

## O=Nc1ccc(O)c2ncccc12
[1]
  remaining activity: 118% (inactive)
[2]; [4]
  fold change: 1.09 (inactive)
[2]; [5]
  fold change: 1.32
[2]; [6]
  cell count: 2920
[2]; [7]
  cell count: 2670
[3]
  z-score: -1.02 (inactive)

## c1cc2c3c(c1)c1c(n3CCNC2)CCCC1
[1]
  remaining activity: 120% (inactive)
[2]; [4]
  fold change: 0.921 (inactive)
[2]; [5]
  fold change: 1.32
[2]; [6]
  cell count: 7680
[2]; [7]
  cell count: 8340
[3]
  z-score: -0.505 (inactive)

## Cc1nnc(-c2ccc3occ(-c4ccc(S(C)=O)cc4)c3c2)o1 (stereo not given)
[1]
  remaining activity: 113% (inactive)
[2]; [4]
  fold change: 0.855 (inactive)
[2]; [5]
  fold change: 1.35
[2]; [6]
  cell count: 4510
[2]; [7]
  cell count: 5270
[3]
  z-score: -0.44 (inactive)

## Cc1c(NC(=O)N2CCOCC2)ccc2c1c1ccccc1n2C(C)C
[1]
  remaining activity: 122% (inactive)
[2]; [4]
  fold change: 0.891 (inactive)
[2]; [5]
  fold change: 1.37
[2]; [6]
  cell count: 8260
[2]; [7]
  cell count: 9270
[3]
  z-score: 1.14 (inactive)

## COc1ccc(-c2ccc(=N)n(CCCC(=O)O)n2)cc1
[1]
  remaining activity: 122% (inactive)
[2]; [4]
  fold change: 0.902 (inactive)
[2]; [5]
  fold change: 0.531
[2]; [6]
  cell count: 8640
[2]; [7]
  cell count: 9580
[3]
  z-score: -0.295 (inactive)

## N[C@@H](C(=O)O)c1ccc(C(=O)O)c(C(=O)O)c1
[1]
  remaining activity: 95.5% (inactive)
[2]; [4]
  fold change: 0.914 (inactive)
[2]; [5]
  fold change: 0.832
[2]; [6]
  cell count: 8600
[2]; [7]
  cell count: 9410
[3]
  z-score: 0.05 (inactive)

## CNC(=O)[C@H]1O[C@@H](n2cnc3c(NCc4cccc(I)c4)ncnc32)[C@H](O)[C@@H]1O
[1]
  remaining activity: 116% (inactive)
[2]; [4]
  fold change: 0.865 (inactive)
[2]; [5]
  fold change: 0.723
[2]; [6]
  cell count: 8280
[2]; [7]
  cell count: 9570
[3]
  z-score: 2.99 (active)

## Cc1c[nH]c(=O)n(CCCN2CCN(c3ccccc3OCC(F)(F)F)CC2)c1=O
[1]
  remaining activity: 126% (inactive)
[2]; [4]
  fold change: 0.952 (inactive)
[2]; [5]
  fold change: 0.729
[2]; [6]
  cell count: 10000
[2]; [7]
  cell count: 10500
[3]
  z-score: -0.38 (inactive)

## CC1=C(C(=O)OCCN(Cc2ccccc2)c2ccccc2)C(c2cccc([N+](=O)[O-])c2)C(P2(=O)OCC(C)(C)CO2)=C(C)N1 (stereo not given)
[1]
  remaining activity: 131% (inactive)
[2]; [4]
  fold change: 0.992 (inactive)
[2]; [5]
  fold change: 1.07
[2]; [6]
  cell count: 4790
[2]; [7]
  cell count: 4830
[3]
  z-score: -0.9 (inactive)

## O=[N+]([O-])c1cc2nc(O)c(O)nc2cc1[N+](=O)[O-]
[1]
  remaining activity: 103% (inactive)
[2]; [4]
  fold change: 0.896 (inactive)
[2]; [5]
  fold change: 1.68
[2]; [6]
  cell count: 8310
[2]; [7]
  cell count: 9280
[3]
  z-score: -0.355 (inactive)

## O=C1c2ccccc2C(Cc2ccncc2)(Cc2ccncc2)c2ccccc21
[1]
  remaining activity: 107% (inactive)
[2]; [4]
  fold change: 0.992 (inactive)
[2]; [5]
  fold change: 1.04
[2]; [6]
  cell count: 7700
[2]; [7]
  cell count: 7770
[3]
  z-score: -0.13 (inactive)

## CC(C)Oc1ccc2c(=O)c3cc(C(=O)O)ccc3oc2c1
[1]
  remaining activity: 93.9% (inactive)
[2]; [4]
  fold change: 1.01 (inactive)
[2]; [5]
  fold change: 1.37 and 0.638
[2]; [6]
  cell count: 5920 and 8510
[2]; [7]
  cell count: 5860 and 8390
[3]
  z-score: 0.015 (inactive)

## CN1CCN(C2=Cc3ccccc3Oc3ccc(Cl)cc32)CC1
[1]
  remaining activity: 104% (inactive)
[2]; [4]
  fold change: 0.963 (inactive)
[2]; [5]
  fold change: 0.764
[2]; [6]
  cell count: 6800
[2]; [7]
  cell count: 7060
[3]
  z-score: -0.9 (inactive)

## CC(=O)NCC(=O)N[C@H](CCC(=O)O)C(=O)O (Ac-Gly-[dE]-OH)
[1]
  remaining activity: 103% (inactive)
[2]; [4]
  fold change: 0.899 (inactive)
[2]; [5]
  fold change: 0.513
[2]; [6]
  cell count: 9020
[2]; [7]
  cell count: 10000
[3]
  z-score: -0.245 (inactive)
